The panel holds about 83,000 compounds, 20% with a hit somewhere; the sample as a whole holds those more often.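 96-well plates, one dose, 48 hours. Percent growth reported; active if below 10.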 Values without a mark were called inactive. Activity calls are given as the source filed them.
What was measured:
Assay in all cases: NCI-60 one-dose screen, 48 h (100 = growth as untreated, 0 = no growth, -100 = all killed)
Conditions in all cases: 10 µM unless noted
[1] = system: SK-MEL-2 melanoma
[2] = system: EKVX NSCLC
[3] = system: SN12C renal
[4] = system: UO-31 renal
[5] = system: TK-10 renal
[6] = system: ACHN renal
[7] = system: CAKI-1 renal
[8] = system: CCRF-CEM leukemia
[9] = system: MOLT-4 leukemia
[10] = system: SR leukemia
[11] = system: OVCAR-5 ovarian
[12] = system: OVCAR-4 ovarian
[13] = system: SK-OV-3 ovarian
[14] = system: IGROV1 ovarian
[15] = system: OVCAR-3 ovarian
[16] = system: NCI/ADR-RES ovarian
[17] = system: A498 renal
[18] = system: RPMI-8226 leukemia
[19] = system: OVCAR-8 ovarian
[20] = system: HS 578T breast

C=C(C)[C@@H]1CC[C@]2(CO)CC[C@]3(C)[C@H](CC[C@@H]4[C@@]5(C)CC[C@H](O)C(C)(C)[C@@H]5CC[C@]43C)[C@@H]12
growth [1]: 82.1% | growth [2]: 66.4% | growth [3]: 47.5% | growth [4]: 27.8% | growth [5]: 51% | growth [6]: 18.3% | growth [7]: 72.6% | growth [8]: 75.7% | growth [9]: 71.1% | growth [10]: 42.6% | growth [11]: -21.9% (active) | growth [12]: 33.7% | growth [13]: 41.3% | growth [14]: 35.9% | growth [15]: 64.5% | growth [16]: -43.6% (active)

COc1ccc(Nc2cc(Cl)ccc2C(=O)O)cn1
growth [1]: 115% | growth [2]: 130% | growth [3]: 93.2% | growth [4]: 88.9% | growth [5]: 156% | growth [6]: 108% | growth [17]: 90.9% | growth [8]: 96.3% | growth [9]: 93.5% | growth [10]: 109% | growth [18]: 90.6% | growth [19]: 103% | growth [11]: 107% | growth [12]: 103% | growth [13]: 97.3% | growth [14]: 115% | growth [15]: 94.5% | growth [20]: 95.8% | growth [16]: 109%

c1ccc2[nH]c(Cc3nc4ccccc4[nH]3)nc2c1
growth [1]: 121% | growth [2]: 104% | growth [3]: 107% | growth [4]: 95.3% | growth [5]: 122% | growth [6]: 96.2% | growth [17]: 98.5% | growth [8]: 27.9% | growth [9]: 110% | growth [10]: 100% | growth [18]: 71.9% | growth [19]: 112% | growth [11]: 92% | growth [12]: 96.5% | growth [13]: 126% | growth [14]: 92.2% | growth [15]: 122% | growth [16]: 110%

Oc1ccc(CCC2CCNc3ccccc32)cc1 (centres undefined)
growth [1]: 86.7% | growth [2]: 53.5% | growth [3]: 86% | growth [4]: 78.9% | growth [5]: 93.2% | growth [6]: 66.9% | growth [17]: 69.2% | growth [8]: 69.1% | growth [9]: 84.8% | growth [10]: 75.7% | growth [18]: 45.2% | growth [19]: 73.4% | growth [11]: 97.9% | growth [12]: 63.2% | growth [13]: 73.1% | growth [14]: 91.1% | growth [15]: 84.1% | growth [20]: 91.8% | growth [16]: 74.7%

Nc1ncc([N+](=O)[O-])cn1
growth [1]: 93.1% | growth [2]: 105% | growth [3]: 101% | growth [4]: 90% | growth [5]: 94.5% | growth [6]: 109% | growth [17]: 87.8% | growth [8]: 98.4% | growth [9]: 105% | growth [10]: 104% | growth [18]: 98.6% | growth [19]: 95.8% | growth [11]: 102% | growth [12]: 106% | growth [13]: 106% | growth [14]: 109% | growth [15]: 104% | growth [20]: 101% | growth [16]: 105%

CCCc1cccc(CCC)c1NC(=O)Nc1cc(Cl)cc(Cl)c1
growth [1]: 106% | growth [2]: 109% | growth [3]: 91% | growth [4]: 69.7% | growth [5]: 106% | growth [6]: 101% | growth [7]: 83.5% | growth [8]: 91.6% | growth [9]: 101% | growth [10]: 108% | growth [18]: 96.7% | growth [19]: 101% | growth [11]: 104% | growth [12]: 95.3% | growth [13]: 101% | growth [14]: 108% | growth [15]: 103% | growth [20]: 98.2% | growth [16]: 110%

COC(=O)c1ccc([N+](=O)[O-])c(C)c1
growth [1]: 116% | growth [2]: 109% | growth [3]: 109% | growth [4]: 79.9% | growth [5]: 128% | growth [6]: 97.1% | growth [17]: 79.5% | growth [8]: 4.56% (active) | growth [9]: 112% | growth [10]: 79.8% | growth [18]: 81.1% | growth [19]: 108% | growth [11]: 90.7% | growth [12]: 101% | growth [13]: 106% | growth [14]: 93.1% | growth [15]: 105% | growth [16]: 108%

CC(=O)Nc1ccc(O)c(C)c1
growth [1]: 104% | growth [2]: 112% | growth [3]: 102% | growth [4]: 95.1% | growth [5]: 93.2% | growth [6]: 99.4% | growth [7]: 97.5% | growth [8]: 95.4% | growth [9]: 85.2% | growth [10]: 94.6% | growth [18]: 105% | growth [19]: 100% | growth [11]: 104% | growth [12]: 100% | growth [13]: 105% | growth [14]: 110% | growth [15]: 107% | growth [20]: 107% | growth [16]: 102%

CC(=O)N(C(C)=O)c1ccc(C)cc1
growth [1]: 106% | growth [2]: 92.6% | growth [3]: 96.1% | growth [4]: 92.4% | growth [5]: 99.1% | growth [6]: 112% | growth [7]: 92.7% | growth [8]: 106% | growth [9]: 93.9% | growth [18]: 115% | growth [19]: 101% | growth [11]: 94.2% | growth [13]: 109% | growth [14]: 109% | growth [15]: 112% | growth [20]: 110% | growth [16]: 96.6%

— PubChem BioAssay (NCI)
